# Data reported in PubChem BioAssay (NCI).
# Compounds without any hit were thinned out: in the full panel of roughly 83,000, 20% have a hit.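 Cells were grown in 96-well plates and exposed to the test compound at a single concentration for 48 hours; results are reported as percent growth, with values below 10 considered active.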 Active and inactive are the calls of the source.
# Tested on: HL-60(TB) leukemia
# Assay: NCI-60 one-dose screen, 48 h (100 = growth as untreated, 0 = no growth, -100 = all killed)
# Conditions: 10 µM unless noted
row,Structure (SMILES),growth
1,Nc1nc(Cn2c(-c3nonc3N)nc3ccccc32)nc(N2CCCCC2)n1,82.2% (inactive)
2,O=C(c1ccc(/C=C/c2n[nH]c3ccccc23)cc1)N1CCNCC1,31.7% (inactive)
3,Cc1oc2nc[nH]c(=O)c2c1C(=O)/C=C/c1ccc(Br)cc1,-4.98% (active)
4,O=C(Nc1cccc(N=Cc2c(O)ccc3ccccc23)c1)c1ccccc1,109% (inactive)
5,COc1cnc2c(c1)C(=O)c1c-2n(CCCN2CCOCC2)c(=O)c2cc(Cl)ccc12,-4.61% (active)
6,C=C(C)[C@@H]1CC[C@]2(C(=O)N3CCN(C)CC3)CC[C@]3(C)[C@H](CC[C@@H]4[C@@]5(C)C/C(=C/c6cccnc6)C(=O)C(C)(C)[C@@H]5CC[C@]43C)[C@@H]12,-4.95% (active)
7,COc1ccc(-c2cn(Cc3ccc4c(Br)cc(Br)c(O)c4n3)nn2)cc1,48.6% (inactive)
8,COc1ccc(C(=O)/C=C/c2ccc(C)cc2)cc1OC,58.4% (inactive)
9,CCOc1ccc(-c2nc3ccc(-c4nc5ccc(N6CCN(C)CC6)cc5[nH]4)cc3[nH]2)cc1,-57.9% (active)
10,Cc1cc2cn3c4ccc(O)cc4[nH]c(=O)c3c2cc1C,-51.9% (active)
11,c1cn2cc(-c3ccc4ncn(C5CCCCC5)c4c3)nc(-c3ccc4c(c3)ncn4C3CCCCC3)c2n1,-42.2% (active)
12,CS(=O)(=O)N1CCc2c(-c3cnc(N)nc3)nc(N3CCOCC3)nc21,34.9% (inactive)
13,COc1cc(C(=O)/C=C/c2cc(C(=O)c3cc(OC)c(OC)c(OC)c3)ccc2OC)ccc1N,3.92% (active)
14,CC(=O)Nc1ccc2c(c1)Cc1c(F)cccc1-2,97.7% (inactive)
15,OCc1ccccn1,102% (inactive)
16,C[C@H]1[C@H](C)CC[C@]2(C(=O)O)CC[C@]3(C)C(=CC[C@@H]4[C@@]5(C)C/C(=C/c6cccnc6)[C@H](O)C(C)(C)[C@@H]5CC[C@]43C)[C@H]12,-16.5% [100 µM] (active)
17,O=C(Nc1ccc2ccccc2c1)c1cc2ccccc2cc1O,79.7% (inactive)
18,Cn1ccc(=O)c(C(=O)Nc2nsc3ccc([N+](=O)[O-])cc23)c1,54.9% (inactive)
19,CC(=O)Nc1c(Br)cc2c(c1Br)Cc1cc(Br)ccc1-2,98.5% (inactive)
20,O=C(CCSc1nnc2n(Cc3ccccc3)c(=O)c3c4c(sc3n12)CCCC4)N1CCN(c2ccccc2)CC1,106% (inactive)

row,Structure (SMILES),growth
1,COc1ccc(/C=C/C(=O)c2ccc(-n3cc(CN4CCN(c5cc6c(cc5F)c(=O)c(C(=O)O)cn6C5CC5)CC4)nn3)cc2)cc1OC,45.1% (inactive)
2,COc1ccc(-c2nc(SCCC(C)C)nc(N/N=C\c3cccc([N+](=O)[O-])c3)c2C#N)cc1,97% (inactive)
3,CC(=O)NCC(=O)Nc1ccc(-c2nnc3ccccn23)nc1.CC(=O)NCC(=O)Nc1ccc(-c2nnc3ccccn23)nc1.[Pt+2],109% (inactive)
4,COc1ccc(/C=N/C2=NNC(C)(c3ccccc3O)N2C(Cc2c[nH]c3ccccc23)C(=O)O)cc1 (stereo not given),-21.9% (active)
5,CCC/C(=N\NC(N)=O)C(OC)OC,86.5% (inactive)
6,NC(=N\N=C/c1cccc([N+](=O)[O-])c1)/C(N)=N\N=C/c1cccc([N+](=O)[O-])c1,104% (inactive)
7,N=c1ccccn1CCO,120% (inactive)
8,Fc1cccc(Oc2ccc(Nc3ncnc4ccc(OCCCN5CCOCC5)cc34)cc2Cl)c1,83.6% (inactive)
9,O=c1c2c3c(sc2n2c(-c4cn(-c5ccccc5)nc4-c4ccc(Cl)cc4)nnc2n1Cc1ccccc1)CCCC3,102% (inactive)
10,O=C1C=CC(=O)N1c1ccc(I)cc1Cl,97.9% (inactive)
11,CCCCCCCCCCC(C)Br (stereo not given),93.1% (inactive)
12,O=C(/C=C(/C=C/c1coc2ccccc12)OB(F)F)/C=C/c1coc2ccccc12,88.6% (inactive)
13,CNC(=O)c1ccccc1Oc1nc(Nc2cc(OC)c(OC)c(OC)c2)ncc1Br,53.2% (inactive)
14,O=C(N/N=C\c1cc(Br)cc(Br)c1O)N/N=C/c1cc(Br)cc(Br)c1O,8.67% (active)
15,COc1cc(OC)cc(C2C(C#N)=C(N)Oc3c2ccc2ccc(O)cc32)c1 (stereo not given),-23.8% (active)
16,c1ccc(-c2ccc(-c3ccccc3)[nH]2)cc1,91.2% (inactive)
17,O=[N+]([O-])c1ccc(-c2cn(-c3ccccc3)c(-c3ccccc3)n2)cc1,87% (inactive)
18,Clc1ccc2c(c1)C(c1c[nH]c3ccccc13)(c1c[nH]c3ccccc13)CCO2,82% (inactive)
19,CCN1CCN(c2nc(NNC(=O)Cc3ccccc3)nc(N3CCN(C(c4ccccc4)c4ccccc4)CC3)n2)CC1,-53.9% (active)
20,CC(C)CC(NC(=O)OCC1c2ccccc2-c2ccccc21)C(=O)O (stereo not given),105% (inactive)
